Screens (PubChem)
Shown are actives, neighbours in structure and some others; about 6.8% of the full set was active somewhere.
Pf_Dd2_inh: P. falciparum Dd2 growth inhibition. SYBR Green, 72 h; active compounds read low. activity change, % at 10 µM. 94,000 compounds, 2.3% hits. AID 1159554; in the data active = activity change below about -80%; inconclusive = no clear call, values can overlap the other calls
C_diff_growth: blocks growth of Clostridium difficile. Clostridium difficile clinical isolate growth, OD600, 24 h; active compounds read low. growth activity, negative = inhibition, % at 16 µg/mL (by protocol). 86,000 compounds, 0.25% hits;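 active = mean growth activity at or below -80% and every replicate also at or below -80%; inconclusive = mean at or below -80% but some replicate above -80%; inactive = mean growth activity above -80%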
T_cruzi_growth-1: inhibitors of T. cruzi proliferation. T. cruzi beta-gal in NIH3T3, GalScreen luminescence, 90 h. inhibition, % at 8.34 µM. 77,000 compounds, 5.9% hits. AID 624255;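 active = mean inhibition above about 93%, with at least 55% of replicates each passing it, limit read from the data, passing the limit was not always enough; inconclusive = only one of those two conditions holds; inactive = neither condition holds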
T_cruzi_growth-2: inhibitors of T. cruzi proliferation. shares compounds with T_cruzi_growth-1. AID 651739. inhibition, % at 8.35 µM. 5,600 compounds, 72% hits. T. cruzi beta-gal in NIH3T3, GalScreen luminescence, 90 h;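 active = mean replicate inhibition above about 95% and at least 55% of replicates individually reaching it, limit read from the data; inconclusive = only one of the two criteria is met; inactive = neither criterion is met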
T_cruzi_growth-3: blocks T. cruzi growth in NIH3T3 host cells | T. cruzi beta-gal in NIH3T3, GalScreen luminescence, 90 h | AID 651740 | 5,600 compounds, 21% hits | inhibition, % at 2.09 µM | shares compounds with T_cruzi_growth-1;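 active = mean inhibition above about 95%, with at least 55% of replicates also reaching it, limit read from the data; inconclusive = meets just one of the two conditions; inactive = meets neither condition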
3T3_cytotox: cytotoxicity in mouse NIH/3T3 fibroblasts; shares compounds with T_cruzi_growth-1; 5,600 compounds, 14% hits; NIH/3T3 viability, CellTiter-Glo ATP luminescence, 90 h; cytotoxicity (signal decrease), % at 8.35 µM;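 active = mean signal decrease across replicates above about 35% based on untreated-well scatter, with enough replicates individually passing, limit read from the data; inconclusive = no rule stated though some were filed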
3T3_cytotox_2: kills mouse NIH/3T3 fibroblasts. shares compounds with T_cruzi_growth-1. NIH/3T3 viability, CellTiter-Glo ATP luminescence, 90 h. inhibition, % at 24.9 µM. 5,600 compounds, 56% hits. AID 651744;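 active = mean loss of cell viability signal at or above a set limit, and enough replicates individually reaching it; inconclusive = meets only the mean limit or only the replicate share; inactive = meets neither condition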
Hits are given with their value; i = inactive; ? = inconclusive; nt = no result shown; ! = not confirmed by another sample.

SMILES Pf_Dd2_inh C_diff_growth T_cruzi_growth-1 T_cruzi_growth-2 T_cruzi_growth-3 3T3_cytotox 3T3_cytotox_2
C[C@H]1CN([C@@H](C)CO)C(=O)c2cc(NC(=O)c3ccncc3)ccc2O[C@H]1CN(C)C(=O)NC1CCCCC1 i i nt nt nt nt nt
CN(C)C(=O)c1ccc(-c2ccc([C@H]3[C@H]4CN(C(=O)C5CCC5)CCCCN4[C@H]3CO)cc2)cc1 i i i nt nt nt nt
Cc1noc(C)c1S(=O)(=O)N(C)C[C@H]1OCCCC[C@@H](C)Oc2ccc(NC(=O)Nc3cccc4ccccc34)cc2C(=O)N([C@@H](C)CO)C[C@H]1C i i 113 102 i i i
C/C=C/c1ccc2c(c1)O[C@H](CN(C)Cc1ccncc1)[C@@H](C)CN([C@@H](C)CO)S2(=O)=O i i 108.6 108.7 101.6 i 28.5
COc1ccc(S(=O)(=O)N(C)C[C@H]2OCCCC[C@@H](C)Oc3ccc(NC(=O)NC4CCCCC4)cc3C(=O)N([C@@H](C)CO)C[C@@H]2C)cc1 i i 95.8 i i i i
C/C=C/c1ccc2c(c1)O[C@@H](CN(C)C(=O)c1ccccn1)[C@@H](C)CN([C@@H](C)CO)S2(=O)=O i i i nt nt nt nt
O=C(C[C@@H]1C[C@@H]2c3cc(NC(=O)NC4CCCC4)ccc3O[C@@H]2[C@@H](CO)O1)NCCc1ccccc1 i i nt nt nt nt nt
C[C@@H]1CN([C@H](C)CO)S(=O)(=O)c2ccc(C3=CCCC3)cc2O[C@H]1CN(C)C(=O)C1CCCCC1 i i i nt nt nt nt
Cc1ccc(S(=O)(=O)N(C)C[C@H]2Oc3c(NC(=O)Nc4ccc(C(F)(F)F)cc4)cccc3C(=O)N([C@H](C)CO)C[C@@H]2C)cc1 i i i nt nt nt nt
COc1ccc(-c2ccc3c(c2)O[C@@H](CN(C)CC2CCOCC2)[C@@H](C)CN([C@H](C)CO)S3(=O)=O)cc1 i i i nt nt nt nt
O=C(C[C@H]1CC[C@H]2[C@@H](COC[C@H](O)CN2Cc2cc(F)ccc2F)O1)N[C@@H]1CCN(Cc2ccccc2)C1 i i 96 i i i ?
O=C(c1ccc(F)cc1)N1CC[C@@H]2[C@H]1c1cc(C3=CCCCC3)ccc1N[C@@H]2CO i i i nt nt nt nt
CN1c2ccc(C#Cc3cccnc3)cc2[C@@H]2[C@@H](CCN2C(=O)Cc2cccnc2)[C@H]1CO i i i nt nt nt nt
O=C(Nc1ccc(C(F)(F)F)cc1)Nc1ccc2c(c1)[C@H]1C[C@@H](CC(=O)N3CCc4ccccc4C3)O[C@@H](CO)[C@H]1O2 i i i nt nt nt nt
Cc1noc(C)c1S(=O)(=O)Nc1ccc2c(c1)C(=O)N([C@H](C)CO)C[C@H](C)[C@@H](CN(C)Cc1ccc(C(F)(F)F)cc1)OCCCC[C@@H](C)O2 i nt 96 106 i i i
COc1cccc(S(=O)(=O)N(C)C[C@@H]2Oc3ncc(C#CCC(C)C)cc3C(=O)N([C@H](C)CO)C[C@H]2C)c1 i i i nt nt nt nt
O=C(C[C@@H]1CC[C@H]2[C@@H](COC[C@@H](O)CN2C(=O)Nc2ccc(Cl)c(Cl)c2)O1)NCc1ccc(Cl)c(Cl)c1 i nt i nt nt nt nt
C[C@@H]1CN([C@@H](C)CO)C(=O)c2cc(NC(=O)Cc3ccccc3)ccc2O[C@@H](C)CCCCO[C@H]1CN(C)CC1CCCCC1 i i 116 109 i i 58
CCCC#Cc1ccc2c(c1)O[C@@H](CN(C)Cc1cccnc1)[C@H](C)CN([C@@H](C)CO)S2(=O)=O i i 122 99 i 55 107
Cc1ccc(S(=O)(=O)N[C@H]2CC[C@H](CC(=O)NCc3ccncn3)O[C@H]2CO)cc1 i nt i nt nt nt nt
C[C@H](CO)N1C[C@H](C)[C@@H](CN(C)S(=O)(=O)c2ccccc2)OCCCC[C@H](C)Oc2ccc(NC(=O)Nc3ccc4c(c3)OCO4)cc2C1=O i i i nt nt nt nt
C[C@@H]1CCCCO[C@@H](CN(C)S(=O)(=O)c2ccc(Cl)cc2)[C@H](C)CN([C@H](C)CO)C(=O)c2cc(NS(=O)(=O)c3cccs3)ccc2O1 nt i ? 105.3 i i i
CN(C)c1ccc2c(c1)[C@@H]1C[C@@H](CC(=O)N3CCc4ccccc4C3)O[C@@H](CO)[C@@H]1O2 -86 i 135 i i i i
C[C@@H]1CN([C@@H](C)CO)C(=O)c2cc(C#Cc3cccc(F)c3)cnc2O[C@H]1CN(C)C(=O)C1CCCCC1 i i 117! 105 i i 92
C[C@H](CO)N1C[C@H](C)[C@H](CN(C)C(=O)Nc2ccccc2)Oc2c(NC(=O)Nc3cccc4ccccc34)cccc2C1=O i i 110.0 107.3 i i 41.4
SMILES Pf_Dd2_inh C_diff_growth T_cruzi_growth-1 T_cruzi_growth-2 T_cruzi_growth-3 3T3_cytotox 3T3_cytotox_2
CN(C)C(=O)c1ccc(-c2ccc([C@H]3[C@H](C#N)N(C(=O)C4CCC4)[C@H]3CO)cc2)cc1 i i i nt nt nt nt
COc1ccc(CN(C)C[C@H]2OCCCC[C@@H](C)Oc3ccc(NC(=O)Nc4ccc(OC)cc4)cc3C(=O)N([C@H](C)CO)C[C@H]2C)cc1 i nt 109 105 105 i 104
COc1cccc(CNC(=O)C[C@@H]2C=C[C@@H](NC(=O)C3CC3)[C@H](CO)O2)c1 i i nt nt nt nt nt
CO[C@@H]1CN(C)C(=O)c2ccc(NC(=O)NC3CCCCC3)cc2OC[C@@H](C)N(C(=O)NC2CCCCC2)C[C@H]1C i nt i nt nt nt nt
O=S(=O)(c1cccs1)N1CCCCN2[C@H](C1)[C@H](c1ccc(C3=CCCCC3)cc1)[C@@H]2CO i i 120 109 i i ?
O=C(N[C@@H]1CC[C@H](CCn2cc(-c3ccccc3F)nn2)O[C@@H]1CO)c1ccc2c(c1)OCO2 i nt i nt nt nt nt
O=C(Nc1cc(F)ccc1F)N1CCCCN2[C@H](C1)[C@@H](c1ccc(-c3cccnc3)cc1)[C@@H]2CO i i i nt nt nt nt
C[C@H](CO)N1C[C@H](C)[C@H](CN(C)C(=O)C2CCCCC2)Oc2ncc(C#CCc3ccccc3)cc2C1=O i i i nt nt nt nt
CN1[C@@H]2Cn3c(ccc(/C=C/c4ccccc4)c3=O)[C@H]1[C@@H](C(=O)NC1CCCC1)[C@@H]2CO i i nt nt nt nt nt
CO[C@H]1CN(C)C(=O)c2cc(NS(C)(=O)=O)ccc2OC[C@@H](C)N(C(=O)C2CCCCC2)C[C@@H]1C nt nt i nt nt nt nt
COc1ccccc1C#Cc1ccc([C@H]2[C@H](C#N)N(C(=O)C3CCCC3)[C@H]2CO)cc1 i i nt nt nt nt nt
CN(C)CC(=O)N[C@H]1CC[C@H](CC(=O)NCCN2CCCCC2)O[C@@H]1CO i i i nt nt nt nt
O=C(c1cccc(F)c1)N1CCCCN2[C@@H](CO)[C@H](c3ccc(/C=C/c4ccccc4)cc3)[C@@H]2C1 i i 111 103 i 45 103
N#C[C@@H]1N[C@@H](CO)[C@H]1c1ccc(C#Cc2ccccc2F)cc1 i i i nt nt nt nt
